# Data published in PubChem BioAssay (Tox21).
# A number with no mark means an inactive call. A call without a number means that no potency is given here. Activity calls are given as the source filed them. Unless noted, calls come from the whole dose curve; as a rule, active = well fitted curve in the direction sought with a large enough effect in the repeat runs; inconclusive = weak or mixed curves; inactive = no such curve, though single readings can be large; an effect the other way counts as inactive or inconclusive.
# Columns and labels:
# [1] = qHTS assay to identify small molecule antagonists of the thyroid receptor (TR) signaling pathway - cell viability counter screen (AID 743064); note: nearly all actives have a fitted effect of over 50% in size; note: potency is the fitted concentration of half-maximal effect
# How it was run: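 Same-well viability check: GH3.TRE-Luc cells stimulated with 1 nM T3 alongside test compound for 23.5 h, followed by CellTiter-Fluor fluorescence.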
# [2] = qHTS assay to identify small molecule antagonists of the thyroid receptor (TR) signaling pathway (AID 743065); note: nearly all actives have a fitted effect of over 55% in size; note: potency is the fitted concentration of half-maximal effect
# How it was run: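 GH3.TRE-Luc rat pituitary cells (two TREs driving luciferase) were dosed with compound, then stimulated with 1 nM T3 (final) for 23.5 h at 37 C. ONE-Glo luminescence was the read-out, with CellTiter-Fluor fluorescence as the cytotoxicity counter-screen.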
# [3] = test system: thyroid hormone receptor (rat, GH3 cells); assay: qHTS assay to identify small molecule agonists of the thyroid receptor (TR) signaling pathway (AID 743066; calls by dose curve)
# [4] = target: Estrogen receptor (Homo sapiens) (UniProt P03372); assay: qHTS assay to identify small molecule agonists of the estrogen receptor alpha (ER-alpha) signaling pathway (AID 743075; calls by dose curve;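 note: HEK293 GripTite cells with ER-alpha and UAS-driven beta-lactamase reporter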; note: potency is the fitted concentration of half-maximal effect)
# Chain of Estrogen receptor (Homo sapiens) (P03372 whole entry, looked up): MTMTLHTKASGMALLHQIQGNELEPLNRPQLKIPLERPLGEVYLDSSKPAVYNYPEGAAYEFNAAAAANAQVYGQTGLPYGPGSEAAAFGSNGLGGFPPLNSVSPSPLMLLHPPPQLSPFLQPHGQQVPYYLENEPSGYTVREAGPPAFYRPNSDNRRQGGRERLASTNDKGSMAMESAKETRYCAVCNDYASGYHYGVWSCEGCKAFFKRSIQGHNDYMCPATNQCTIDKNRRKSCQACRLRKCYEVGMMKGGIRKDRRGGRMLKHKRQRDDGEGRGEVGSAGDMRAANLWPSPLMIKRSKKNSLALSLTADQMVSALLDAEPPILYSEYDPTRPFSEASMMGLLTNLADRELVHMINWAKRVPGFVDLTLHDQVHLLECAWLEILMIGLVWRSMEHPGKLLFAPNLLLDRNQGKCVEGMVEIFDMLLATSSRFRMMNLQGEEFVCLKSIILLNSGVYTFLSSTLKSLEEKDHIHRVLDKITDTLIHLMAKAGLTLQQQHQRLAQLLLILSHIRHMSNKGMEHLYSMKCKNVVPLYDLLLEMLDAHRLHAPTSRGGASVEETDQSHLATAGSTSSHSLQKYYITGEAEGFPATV
# [5] = target: Estrogen receptor (Homo sapiens) (UniProt P03372); assay: qHTS assay to identify small molecule agonists of the estrogen receptor alpha (ER-alpha) signaling pathway using the BG1 cell line (AID 743079); conditions: BG1Luc4E2 cells, ERE-luciferase agonist, 22 h; note: potency is the fitted concentration of half-maximal effect; nearly all actives have a fitted effect of over 20% in size
# [6] = qHTS assay to identify small molecule antagonists of the estrogen receptor alpha (ER-alpha) signaling pathway using the BG1 cell line (AID 743080; calls by dose curve;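 note: BG1 cells stimulated with 17beta-estradiol alongside compound; series mostly up to about 70 µM; nearly all actives have a fitted effect of over 25% in size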)
# How it was run: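 Endogenous full-length ER-alpha in BG1-Luc-4E2 cells drives a stably integrated 4×ERE luciferase gene; compounds were tested against 17beta-estradiol over 21.5 h, with luminescence and multiplexed viability fluorescence recorded.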
# [7] = qHTS assay to identify small molecule antagonists of the estrogen receptor alpha (ER-alpha) signaling pathway using the BG1 cell line - cell viability counter screen (AID 743081);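 note: compound given together with 17beta-estradiol as the ER stimulus; nearly all actives have a fitted effect of over 45% in size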; note: potency is the fitted concentration of half-maximal effect
# Aromatase (Homo sapiens) = Aromatase (Homo sapiens) (UniProt P11511); assay: qHTS assay to identify aromatase inhibitors (AID 743083); note: series mostly up to about 70 µM; nearly all actives have a fitted effect of over 55% in size
# Chain of Aromatase (Homo sapiens) (P11511 whole entry, looked up): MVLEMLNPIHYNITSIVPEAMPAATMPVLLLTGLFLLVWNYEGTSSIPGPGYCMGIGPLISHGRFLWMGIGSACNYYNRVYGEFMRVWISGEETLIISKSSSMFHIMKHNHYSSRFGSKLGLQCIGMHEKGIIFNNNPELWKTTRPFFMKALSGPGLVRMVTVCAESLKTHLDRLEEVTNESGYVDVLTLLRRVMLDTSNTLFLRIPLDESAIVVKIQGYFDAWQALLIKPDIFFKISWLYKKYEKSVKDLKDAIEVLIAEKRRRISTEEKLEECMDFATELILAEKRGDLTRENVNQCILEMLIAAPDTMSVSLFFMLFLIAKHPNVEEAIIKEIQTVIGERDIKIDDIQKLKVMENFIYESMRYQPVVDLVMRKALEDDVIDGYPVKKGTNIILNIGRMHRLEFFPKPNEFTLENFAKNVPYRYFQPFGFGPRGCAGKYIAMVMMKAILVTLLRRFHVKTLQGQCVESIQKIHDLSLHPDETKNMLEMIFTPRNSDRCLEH
# [8] = qHTS assay to identify aromatase inhibitors - cell viability counter screen (AID 743084);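 note: cells stimulated with testosterone during compound exposure; nearly all actives have a fitted effect of over 55% in size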
# [9] = target: Aryl hydrocarbon receptor (Homo sapiens) (UniProt P35869); assay: qHTS assay to identify small molecule that activate the aryl hydrocarbon receptor (AhR) signaling pathway (AID 743085); note: nearly all actives have a fitted effect of over 15% in size; note: potency is the fitted concentration of half-maximal effect;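 for activation: HG2L7.5c1 human HepG2 liver cells with stably integrated DRE-driven firefly reporter; series mostly up to about 70 µM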
# Chain of Aryl hydrocarbon receptor (Homo sapiens) (P35869 whole entry, looked up): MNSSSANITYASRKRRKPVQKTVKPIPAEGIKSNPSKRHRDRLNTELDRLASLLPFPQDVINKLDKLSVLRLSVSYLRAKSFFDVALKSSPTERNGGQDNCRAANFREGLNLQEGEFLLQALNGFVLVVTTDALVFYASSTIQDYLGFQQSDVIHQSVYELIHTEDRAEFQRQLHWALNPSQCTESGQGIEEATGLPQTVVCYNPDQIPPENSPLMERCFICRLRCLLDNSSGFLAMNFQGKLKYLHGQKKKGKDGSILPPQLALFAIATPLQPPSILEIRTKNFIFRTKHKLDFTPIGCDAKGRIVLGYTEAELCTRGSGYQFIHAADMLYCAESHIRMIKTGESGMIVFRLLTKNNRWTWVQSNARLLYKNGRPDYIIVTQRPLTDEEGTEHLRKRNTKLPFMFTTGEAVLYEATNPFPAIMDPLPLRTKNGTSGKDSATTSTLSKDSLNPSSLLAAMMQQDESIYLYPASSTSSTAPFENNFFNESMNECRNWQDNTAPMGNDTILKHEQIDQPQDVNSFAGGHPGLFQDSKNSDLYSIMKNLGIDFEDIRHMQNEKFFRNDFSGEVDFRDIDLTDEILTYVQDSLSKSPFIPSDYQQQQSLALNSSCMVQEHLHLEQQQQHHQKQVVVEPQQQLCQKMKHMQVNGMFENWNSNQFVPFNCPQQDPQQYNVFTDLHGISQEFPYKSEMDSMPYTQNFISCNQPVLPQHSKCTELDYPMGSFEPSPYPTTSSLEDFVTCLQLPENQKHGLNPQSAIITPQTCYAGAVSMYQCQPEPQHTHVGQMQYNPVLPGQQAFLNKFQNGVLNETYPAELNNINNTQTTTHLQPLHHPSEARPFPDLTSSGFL
# How it was run: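 Reporter assay in engineered HepG2 line HG2L7.5c1, whose plasmid carries twenty dioxin responsive elements upstream of firefly luciferase. Treatment lasted 24 h at 37C; ONE-Glo luminescence gauged induction.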
# [10] = qHTS assay to identify small molecule that activate the aryl hydrocarbon receptor (AhR) signaling pathway - cell viability counter screen (AID 743086);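 note: HepG2 liver cells carrying the AhR DRE luciferase reporter; series mostly up to about 70 µM; nearly all actives have a fitted effect of over 45% in size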
# How it was run: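 HepG2-AhR-luc (HG2L7.5c1) cells, 4000/well, treated 24 h at 37 C with compound; viability measured as CellTiter-Fluor fluorescence after 30 min in the same wells as the luciferase read.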
# [11] = target: Peroxisome proliferator-activated receptor gamma (Homo sapiens) (UniProt P37231); assay: qHTS assay to identify small molecule agonists of the peroxisome proliferator-activated receptor gamma (PPARg) signaling pathway (AID 743094; active = well fitted activation curve with a large enough effect in the signal ratio in the repeat runs, not every such curve was filed as active; inconclusive = weak or mixed curves, or effect the other way; inactive = no such curve, though single readings can be large or run the other way; the % refers to the signal ratio)
# Chain of Peroxisome proliferator-activated receptor gamma (Homo sapiens) (P37231 whole entry, looked up): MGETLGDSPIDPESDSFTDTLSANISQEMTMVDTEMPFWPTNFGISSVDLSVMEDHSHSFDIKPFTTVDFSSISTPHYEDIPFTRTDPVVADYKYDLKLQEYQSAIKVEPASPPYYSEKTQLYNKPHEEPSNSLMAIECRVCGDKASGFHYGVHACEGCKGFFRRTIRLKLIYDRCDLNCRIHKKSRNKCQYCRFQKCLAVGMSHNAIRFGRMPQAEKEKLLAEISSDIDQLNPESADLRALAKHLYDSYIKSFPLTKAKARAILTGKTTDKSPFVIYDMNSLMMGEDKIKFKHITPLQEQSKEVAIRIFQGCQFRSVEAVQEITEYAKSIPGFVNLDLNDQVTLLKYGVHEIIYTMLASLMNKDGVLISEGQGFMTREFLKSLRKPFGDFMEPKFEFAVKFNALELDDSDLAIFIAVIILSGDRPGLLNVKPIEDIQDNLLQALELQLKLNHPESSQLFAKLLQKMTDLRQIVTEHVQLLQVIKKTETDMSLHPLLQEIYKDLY
# How it was run: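 Following 5 h plating at 37C, PPARg-bla HEK293H cells receive compound or DMSO for 17 h; fluorescence intensity is recorded after LiveBLAzer B/G loading for 1 h at room temperature.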
# [12] = target: Peroxisome proliferator-activated receptor gamma (Homo sapiens) (UniProt P37231); assay: qHTS assay to identify small molecule antagonists of the peroxisome proliferator-activated receptor gamma (PPARg) signaling pathway (AID 743191; calls by dose curve; note: series mostly up to about 63 µM; nearly all actives have a fitted effect of over 30% in size)
# How it was run: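 GeneBLAzer PPARg UAS-bla HEK293H cells, 5 h post-plating, exposed to compounds 17 h at 37C. LiveBLAzer B/G FRET substrate added for 1 h at room temperature; beta-lactamase reporter read by fluorescence intensity.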
# [13] = qHTS assay to identify small molecule antagonists of the peroxisome proliferator-activated receptor gamma (PPARg) signaling pathway - cell viability counter screen (AID 743194); conditions: Potency: co-treated with 50 nM rosiglitazone; note: nearly all actives have a fitted effect of over 55% in size
# How it was run: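 Cytotoxicity counter screen in PPARg-bla HEK293H cells, same wells as reporter assay. Compounds plus 50 nM rosiglitazone (final) for 17 h at 37 C, then viability read by CellTiter-Glo luminescence.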
# [14] = qHTS assay for small molecule agonists of the antioxidant response element (ARE) signaling pathway (AID 743202; active = well fitted activation curve with a large enough effect in the signal ratio in the repeat runs, not every such curve was filed as active; inconclusive = weak or mixed curves, or effect the other way; inactive = no such curve, though single readings can be large or run the other way; the % refers to the signal ratio; note: potency is the fitted concentration of half-maximal effect)
# How it was run: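 Agonist mode reporter screen: HepG2 cells with ARE-controlled beta-lactamase are incubated with test compounds for 16 h at 37 C, and beta-lactamase activity is measured as fluorescence of cleaved B/G FRET substrate.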
# [15] = qHTS assay for small molecule agonists of the antioxidant response element (ARE) signaling pathway - cell viability counter screen (AID 743203; calls by dose curve; note: nearly all actives have a fitted effect of over 55% in size)
# How it was run: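 Compounds in DMSO were pinned onto ARE-bla HepG2 cells plated 5 hrs earlier at 2,000 cells/well. Sixteen hours later at 37C/5% CO2, CellTiter-Glo was added and luminescence measured after 30 min at room temperature.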
# [16] = qHTS assay for small molecule activators of the heat shock response signaling pathway - cell viability counter screen (AID 743209); note: nearly all actives have a fitted effect of over 50% in size
# How it was run: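 Counter screen for cytotoxicity in HeLa HSE-bla reporter cells. Treatment was 5 h at 37 C; viability was detected by luminescent ATP assay (CellTiter-Glo) in the same wells as the beta-lactamase read.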
# [17] = qHTS assay for small molecule activators of the heat shock response signaling pathway (AID 743210; active = well fitted activation curve with a large enough effect in the signal ratio in the repeat runs, with a control signal flat, not every such curve was filed as active; inconclusive = weak or mixed curves; the % refers to the signal ratio;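 note: HeLa cells with beta-lactamase reporter driven by heat shock elements; series mostly up to about 63 µM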)
# How it was run: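 Quantitative high-throughput format using an engineered HeLa line in which heat shock response elements drive beta-lactamase; after 5 h with compound, cells received a B/G FRET substrate and fluorescence was read.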
# [18] = qHTS assay to identify small molecule antagonists of the estrogen receptor alpha (ER-alpha) signaling pathway - cell viability counter screen (AID 743074; calls by dose curve;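 note: HEK293 cells carrying ER-alpha-UAS-bla reporter stimulated with 17beta-estradiol; nearly all actives have a fitted effect of over 45% in size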)
Compound,Potency [1],Potency [2],Potency [3],Potency [4],Potency [5],Potency [6],Potency [7],Potency (Aromatase (Homo sapiens)),Potency [8],Potency [9],outcome [10],outcome [11],Potency [12],Potency [13],Potency [14],Potency [15],Potency [16],outcome [17],outcome [18]
CSc1ccc(C(=O)C(C)(C)N2CCOCC2)cc1,inactive,inactive,inactive,61.6 µM [inconclusive] (active),3.44 µM (active),inactive,inactive,inactive,inactive,inactive,inactive,inactive,inactive,inactive,inactive,inactive,inactive,inactive,
[As]#[In],inactive,inactive,inactive,,,,inactive,inactive,inactive,,inactive,,,inactive,,inactive,,inactive,inactive
O=[N+]([O-])c1cccc(O)c1,inactive,inactive,inactive,,,,inactive,inactive,inactive,inactive,inactive,inactive,inactive,inactive,,,inactive,inactive,inactive
CN(C)CCc1ccc(O)cc1,inactive,inactive,inactive,,,,inactive,inactive,inactive,,inactive,inactive,inactive,inactive,inactive,inactive,inactive,inactive,inactive
CC(C)[N+](=O)[O-],inactive,inactive,inactive,,,,inactive,inactive,inactive,,inactive,inactive,,inactive,inactive,inactive,inactive,inactive,inactive
CC(COc1ccc(Oc2ccccc2)cc1)Oc1ccccn1 (centres undefined),inactive,inactive,inactive,,,,inactive,inactive,inactive,,inactive,inactive,inactive,inactive,48.5 µM (active),,inactive,,inactive
CCC(C)(C)c1cc(-n2nc3ccccc3n2)c(O)c(C(C)(C)CC)c1,inactive,inactive,inactive,,,,inactive,inactive,inactive,inactive,inactive,inactive,,inactive,inactive,inactive,,inactive,inactive
O=[N+]([O-])c1cccc2c([N+](=O)[O-])cccc12,inactive,inactive,inactive,,,,inactive,inactive,inactive,inactive,inactive,inactive,inactive,inactive,3.88 µM (active),inactive,,inactive,inactive
CCCSC(=O)N(CCC)CCC,inactive,inactive,inactive,,,,inactive,inactive,inactive,,inactive,,,inactive,inactive,inactive,,inactive,inactive
Nc1n[nH]c(N)n1,inactive,inactive,inactive,,,,inactive,inactive,inactive,inactive,inactive,inactive,inactive,inactive,inactive,,inactive,inactive,inactive
ClCC(Cl)Cl,inactive,inactive,inactive,,,inactive,inactive,inactive,inactive,,inactive,inactive,inactive,inactive,,inactive,inactive,inactive,inactive
CC(C=O)Cc1ccc2c(c1)OCO2 (centres undefined),inactive,inactive,inactive,,,,inactive,inactive,,,inactive,inactive,,inactive,inactive,,inactive,,inactive
CC(C)(C)OC(=O)c1ncn2c1[C@@H]1CCCN1C(=O)c1c(Br)cccc1-2,inactive,inactive,inactive,,,,inactive,inactive,inactive,,inactive,inactive,inactive,inactive,,,inactive,inactive,inactive
Nc1c(Br)cc([N+](=O)[O-])cc1[N+](=O)[O-],55.1 µM (active),61.8 µM (active),inactive,inactive,,inactive,31 µM (active),inactive,,13.8 µM (active),,,,inactive,,inactive,inactive,,inactive
CCOC(=O)N(C)C(=O)CSP(=S)(OCC)OCC,inactive,inactive,inactive,,,,inactive,,inactive,,inactive,inactive,inactive,inactive,,,inactive,inactive,inactive
